Some test systems named below: HCT-15 colon; HT29 colon; SNB-75 CNS; SNB-19 CNS; U251 CNS; PC-3 prostate; SK-MEL-5 melanoma; UACC-62 melanoma; LOX IMVI melanoma; SK-MEL-28 melanoma; SK-MEL-2 melanoma; EKVX NSCLC; SN12C renal; UO-31 renal; TK-10 renal; ACHN renal; CAKI-1 renal; A498 renal; CCRF-CEM leukemia; MOLT-4 leukemia.
Holding throughout (test): NCI-60 one-dose screen, 48 h (100 = growth as untreated, 0 = no growth, -100 = all killed)
Common to all, as to conditions: 10 µM unless noted

SMILES strings stand for the structures. This is part of a sample that, as a whole, favours compounds with a hit. Of some 83,000 tested, about 20% had one in any assay.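 48-hour exposure, single concentration, 96-well plates; percent growth endpoint where 0 means no net growth. Active: below 10.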 Unmarked numbers belong to inactive results. Active and inactive are the calls of the source.

Turning to `O=C(N/N=C/c1ccc(Cl)cc1)c1ccc(NC(=O)c2ccccn2)cc1`, the growth with HCT-15 colon is 62.8%; with HT29 colon it was 71.8%; with SNB-75 CNS it was -16% (active); in the experiment on SNB-19 CNS, 64.9%; with U251 CNS it was 18.3%; in the experiment on PC-3 prostate, 79.8%. The growth was 39.7% with SK-MEL-5 melanoma; 62% in the experiment on UACC-62 melanoma; 54% with LOX IMVI melanoma; 52.1% in the experiment with SK-MEL-28 melanoma; 78.7% with SK-MEL-2 melanoma; 68.2% in the experiment with EKVX NSCLC. The growth was 38.2% in the experiment on SN12C renal; 0.719% (active) in the experiment on UO-31 renal; 47.3% with TK-10 renal; -0.994% (active) in the experiment on ACHN renal; 41.2% with CAKI-1 renal; 81.2% in the experiment on A498 renal. Also, the growth is 91% in the experiment with CCRF-CEM leukemia and 79.5% with MOLT-4 leukemia.
Regarding `C#Cc1cccc(NC(=O)C2CCCCN2C(=O)CCl)c1` (stereo not given), the growth with HCT-15 colon was -54.7% [8.25 µM] (active); in the experiment with HT29 colon, -52.5% [8.25 µM] (active); with SNB-75 CNS, -5.47% [8.25 µM] (active); with SNB-19 CNS, 20.1% [8.25 µM]; with U251 CNS it was -62.2% [8.25 µM] (active); in the experiment on PC-3 prostate it was -7.93% [8.25 µM] (active). The growth was -81.7% [8.25 µM] (active) in the experiment with SK-MEL-5 melanoma; -84.8% [8.25 µM] (active) with UACC-62 melanoma; -74.6% [8.25 µM] (active) with LOX IMVI melanoma; 2% [8.25 µM] (active) in the experiment with SK-MEL-28 melanoma; -51.7% [8.25 µM] (active) in the experiment on SK-MEL-2 melanoma; 19.6% [8.25 µM] in the experiment with EKVX NSCLC. Besides, the growth in the experiment on SN12C renal was -92.3% [8.25 µM] (active); in the experiment on UO-31 renal it was -97.3% [8.25 µM] (active); in the experiment on TK-10 renal it was 9.36% [8.25 µM] (active); in the experiment with ACHN renal, -97.3% [8.25 µM] (active); in the experiment with CAKI-1 renal it was -95.5% [8.25 µM] (active); in the experiment on A498 renal, 58.5% [8.25 µM]. Also, the growth in the experiment on CCRF-CEM leukemia was -11.9% [8.25 µM] (active); in the experiment on MOLT-4 leukemia, -13.7% [8.25 µM] (active).
Consider `CCOC(=O)c1c(NC(=O)c2ccccc2)sc2c3c(ccc12)OCN(C)C3`, for which the growth in the experiment with HCT-15 colon was -48.4% (active); in the experiment with HT29 colon, -20.3% (active); in the experiment on SNB-75 CNS it was 79.3%; in the experiment on SNB-19 CNS it was 8.15% (active); in the experiment with U251 CNS, -13% (active); in the experiment on PC-3 prostate, 21.7%. For the same compound, the growth in the experiment with SK-MEL-5 melanoma is -40.3% (active); with UACC-62 melanoma it was -71.2% (active); in the experiment with LOX IMVI melanoma it was -90.8% (active); in the experiment with SK-MEL-28 melanoma it was -92.2% (active); in the experiment with SK-MEL-2 melanoma, -34.4% (active); in the experiment on EKVX NSCLC, 26.3%. The growth was 20.4% with SN12C renal; -75.6% (active) in the experiment with UO-31 renal; 68.5% in the experiment with TK-10 renal; -68.7% (active) with ACHN renal; -42% (active) in the experiment on CAKI-1 renal; 46.5% with A498 renal. Also, the growth was -0.327% (active) with CCRF-CEM leukemia and -33% (active) in the experiment with MOLT-4 leukemia.
Take `CCOC(=O)c1cnn(CC(C)O)c1NC(=O)NCc1ccccc1C(F)(F)F` (stereo not given): the growth with HCT-15 colon was 101%; with HT29 colon, 82.1%; in the experiment with SNB-75 CNS it was 93.6%; with SNB-19 CNS it was 103%; in the experiment with U251 CNS, 101%; in the experiment on PC-3 prostate it was 107%. In addition, the growth in the experiment with SK-MEL-5 melanoma is 102%; with UACC-62 melanoma, 91.8%; in the experiment with LOX IMVI melanoma, 100%; with SK-MEL-28 melanoma, 103%; with SK-MEL-2 melanoma, 76.6%; in the experiment on EKVX NSCLC, 98.1%. Also, the growth was 99% with SN12C renal; 87.1% in the experiment on UO-31 renal; 80.9% in the experiment with TK-10 renal; 98.3% in the experiment on ACHN renal; 86.4% in the experiment with CAKI-1 renal; 108% in the experiment with A498 renal. Moreover, the growth in the experiment on CCRF-CEM leukemia was 114%; in the experiment on MOLT-4 leukemia it was 76%.
With `COc1ccc(-c2nc3c(c(-c4ccc(Cl)cc4)nn3-c3ccccc3)c(-c3ccccc3)c2C#N)cc1`, the growth with HCT-15 colon was 109%; in the experiment on HT29 colon, 101%; in the experiment with SNB-75 CNS it was 85.7%; in the experiment on SNB-19 CNS it was 103%; with U251 CNS, 99.6%; in the experiment on PC-3 prostate it was 91.3%. Further, the growth in the experiment on SK-MEL-5 melanoma is 100%; in the experiment on UACC-62 melanoma it was 98.5%; in the experiment on LOX IMVI melanoma it was 101%; in the experiment on SK-MEL-28 melanoma it was 108%; in the experiment with SK-MEL-2 melanoma, 109%; in the experiment on EKVX NSCLC it was 107%. Besides, the growth was 105% with SN12C renal; 101% in the experiment with UO-31 renal; 120% in the experiment with TK-10 renal; 107% with ACHN renal; 94.8% with CAKI-1 renal; 111% in the experiment with A498 renal. For the same compound, the growth with CCRF-CEM leukemia and in the experiment on MOLT-4 leukemia was 102% each time.
For the compound `CN1C(=O)/C(=C/c2ccc(C(=O)Nc3ncc(Cc4cccc(C(F)(F)F)c4)s3)cc2)SC1=S`, the growth with HCT-15 colon is 36.3%; in the experiment on HT29 colon, 55.4%; with SNB-75 CNS, 64.1%; in the experiment on SNB-19 CNS, 61.5%; in the experiment with U251 CNS, 67.8%; in the experiment on PC-3 prostate it was 53.5%. Besides, the growth is 7.19% (active) with SK-MEL-5 melanoma; 11.3% in the experiment on UACC-62 melanoma; 35% with LOX IMVI melanoma; 46.4% in the experiment on SK-MEL-28 melanoma; 56.7% with SK-MEL-2 melanoma; 37.1% in the experiment with EKVX NSCLC. Moreover, the growth in the experiment with SN12C renal was 73.4%; with UO-31 renal, 51.1%; in the experiment with TK-10 renal, 47.5%; in the experiment with ACHN renal it was 32.4%; with CAKI-1 renal, 22%; with A498 renal, 35.6%. Besides, the growth was 7.85% (active) in the experiment on CCRF-CEM leukemia and 46.8% in the experiment with MOLT-4 leukemia.
Turning to `c1cc(OCCN2CCCC2)ccc1CNc1ccc2nc(CCC3CCCCC3)[nH]c2c1`, the growth is 3.99% (active) in the experiment on HCT-15 colon; 7.25% (active) with HT29 colon; 64.1% in the experiment on SNB-75 CNS; 68.7% with SNB-19 CNS; 4.28% (active) with U251 CNS; 52% in the experiment on PC-3 prostate. In addition, the growth was -96.5% (active) in the experiment on SK-MEL-5 melanoma; 62.8% in the experiment with UACC-62 melanoma; -78.5% (active) with LOX IMVI melanoma; -85.3% (active) in the experiment on SK-MEL-28 melanoma; 35.6% in the experiment on SK-MEL-2 melanoma; 80.9% in the experiment on EKVX NSCLC. The growth was 71.3% in the experiment on SN12C renal; 9.54% (active) in the experiment on UO-31 renal; 95.1% in the experiment on TK-10 renal; 60.4% with ACHN renal; 4.69% (active) with CAKI-1 renal; 34.2% in the experiment with A498 renal. Moreover, the growth was 12.7% in the experiment on CCRF-CEM leukemia and 9.92% (active) in the experiment on MOLT-4 leukemia.
Turning to `c1cc(OCCN2CCCCC2)ccc1CNc1ccc2nc(CCC3CCCCC3)[nH]c2c1`, the growth in the experiment on HCT-15 colon is -13.9% (active); in the experiment on HT29 colon it was 8.7% (active); in the experiment with SNB-75 CNS, 68.1%; with SNB-19 CNS, 62%; in the experiment on U251 CNS, -11.8% (active); with PC-3 prostate, 44.9%. Besides, the growth with SK-MEL-5 melanoma is -99.4% (active); with UACC-62 melanoma, 53.5%; in the experiment with LOX IMVI melanoma, -82% (active); with SK-MEL-28 melanoma, -86.6% (active); with SK-MEL-2 melanoma, -11.3% (active); with EKVX NSCLC, 75.8%. The growth in the experiment on SN12C renal is 64.4%; with UO-31 renal it was -30.4% (active); with TK-10 renal it was 80.1%; in the experiment on ACHN renal, 45.4%; in the experiment on CAKI-1 renal, -28.5% (active); in the experiment with A498 renal, 10.5%. Besides, the growth in the experiment on CCRF-CEM leukemia is 5.76% (active); in the experiment on MOLT-4 leukemia it was 7.66% (active).

The values above are taken from PubChem BioAssay (NCI).
